Measured values published in PubChem BioAssay AID1740 (National Center for Advancing Translational Sciences (NCATS), 2009).
Results filed as inconclusive are left out. Calls of active or inactive are those of the source. Calls follow the shape of the dose curve; as a rule, active = well fitted activation curve with a large enough effect; inconclusive = small, poorly fitted or top-dose-only effect; inactive = no such curve, though single readings can be large or run the other way.

Assay: Confirmation Concentration-Response Assay for Enhancers of SMN2 Splice Variant Expression
Settings: HEK293 SMN2-exon7-luciferase splicing reporter, luminescence, 30-36 h; series mostly up to 46.1 µM; activation: at the top concentration
In short: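 Luciferase signal reports exon 7 inclusion from an SMN2-luciferase construct stably expressed in HEK293 cells. After 30-36 h compound exposure at 37C, One Glo reagent was added and luminescence read; sodium butyrate 4.5mM final served as control.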

activation, inactive:
Clc1ccc(-c2nnc(-c3ccccc3)c(N3CCSCC3)n2)cc1 -1.83% [at 22.7 µM]
OCCCNc1nc(-c2ccc(Br)cc2)nnc1-c1ccc(Cl)cc1 -38.2% [at 22.7 µM]
CN(C)CCCN(C(=O)c1cccs1)c1nc(-c2ccccc2)cs1 -7.7% [at 22.7 µM]
O=C(Cc1c(F)cccc1Cl)N1CCN(C(=O)c2ccco2)CC1 -5.31%
Cc1[nH]c2ccccc2c1-c1nc(-c2ccc(Cl)cc2)nnc1-c1ccccc1 13.1% [at 22.7 µM]
Clc1nc(NCc2cccs2)c2[nH]cnc2n1 -49.8%
O=C(NCCCNCCCNC(=O)c1ccccn1)c1ccccn1 -12%
CCCCOC(C)n1cc(F)c(=O)[nH]c1=O (configuration not stated) -17.1% [at 22.7 µM]
Cc1nnc(-c2ccccc2)[nH]c1=O -2.84% [at 22.7 µM]
c1coc(CNc2ncnc3ccccc23)c1 -53.2%
NC(=O)C1(N2CCCCC2)CCN(c2nc(-c3ccc(Br)cc3)cs2)CC1 -43.5% [at 22.7 µM]
FC(F)C(F)(F)C1=CC(c2cccs2)=NCCN1 0.924%
O=C1CCC(C(=O)Nc2cccc3ccccc23)N1 (configuration not stated) 13%
Brc1nc2ncnc(NCc3ccco3)c2[nH]1 -18%
Fc1ccc(Oc2nc(-c3ccccc3)nnc2C(F)(F)F)cc1 -16.3% [at 22.7 µM]
O=c1[nH]c(=O)n(C2CCCO2)cc1Br (configuration not stated) -5.56% [at 22.7 µM]
COCCCN1C(=O)C(=O)/C(=C(/O)c2ccc3c(c2)CC(C)O3)C1c1cccnc1 (configuration not stated) 8.87%
Cc1ccc(C2c3c(oc4ccccc4c3=O)C(=O)N2CCCN2CCOCC2)o1 (configuration not stated) 14.5%
CN(Cc1ccccc1)Cc1c(F)cccc1F -9.07%
O=C(NCc1cccs1)C(=O)NCC1OCCCN1S(=O)(=O)c1ccccc1 (configuration not stated) 10.3%
O=[N+]([O-])c1ccc(-c2nnc(-c3ccccc3)c(NCCCO)n2)cc1 23.6% [at 22.7 µM]
CCOc1ccc2nc(N3CCC(C(=O)N4CCN(c5ccccn5)CC4)CC3)sc2c1 -40.3% [at 22.7 µM]

Potency, active:
CCOc1c(Cl)cc(C(=O)Nc2ccccc2C(=O)O)cc1Cl 2.82 µM
OC[C@H]1O[C@@H](n2cnc3c(Nc4ccccc4)ncnc32)[C@H](O)[C@H]1O 8.91 µM
CCCSc1nnc2c(n1)OC(c1sccc1C)Nc1ccccc1-2 (configuration not stated) 2 µM
Cc1oncc1C(=O)Nc1ccc(C(F)(F)F)cc1 7.08 µM
Cn1c(C(=O)NCc2cccs2)cc2oc3ccccc3c21 2.82 µM
